# Measurements from publication PMC4336329 (PLoS ONE, 2015).
# Hit rate of the full screen: of about 310,000 compounds, about 14,000 (4.5%) showed an effect of 50% or more. Effects have a minus sign here. The full list was thinned out, with strong results kept by preference. *1 amine or outer side, *2 acyl side, *3 side chain or, on linkers, in order; H or OH if unused. Where a SMILES comes first, the peptide text is derived from it. Bridges are numbered along the chain shown (N, C = ends). [ ]: non-standard residue; d: D form. ξ: configuration not given here. hSer(Ph(2-I,4-NO2,6-CO)) = O=C([C@H](CCOc1c(I)cc([N+](=O)[O-])cc1C(=O)[*:3])N[*:1])[*:2]; ξD = NC(CC(=O)O)C(=O)O
# Molecular target: human ether-à-go-go-related gene (hERG) potassium channel (human, UniProt Q12809)
# Assay: primary screen, population patch clamp on CHO cells stably expressing hERG; higher = less effect of the substance
# 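Also: peak tail current of the secondary pulse compared with the same well before compound.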
# Sequence of human ether-à-go-go-related gene (hERG) potassium channel (Q12809 whole entry, looked up): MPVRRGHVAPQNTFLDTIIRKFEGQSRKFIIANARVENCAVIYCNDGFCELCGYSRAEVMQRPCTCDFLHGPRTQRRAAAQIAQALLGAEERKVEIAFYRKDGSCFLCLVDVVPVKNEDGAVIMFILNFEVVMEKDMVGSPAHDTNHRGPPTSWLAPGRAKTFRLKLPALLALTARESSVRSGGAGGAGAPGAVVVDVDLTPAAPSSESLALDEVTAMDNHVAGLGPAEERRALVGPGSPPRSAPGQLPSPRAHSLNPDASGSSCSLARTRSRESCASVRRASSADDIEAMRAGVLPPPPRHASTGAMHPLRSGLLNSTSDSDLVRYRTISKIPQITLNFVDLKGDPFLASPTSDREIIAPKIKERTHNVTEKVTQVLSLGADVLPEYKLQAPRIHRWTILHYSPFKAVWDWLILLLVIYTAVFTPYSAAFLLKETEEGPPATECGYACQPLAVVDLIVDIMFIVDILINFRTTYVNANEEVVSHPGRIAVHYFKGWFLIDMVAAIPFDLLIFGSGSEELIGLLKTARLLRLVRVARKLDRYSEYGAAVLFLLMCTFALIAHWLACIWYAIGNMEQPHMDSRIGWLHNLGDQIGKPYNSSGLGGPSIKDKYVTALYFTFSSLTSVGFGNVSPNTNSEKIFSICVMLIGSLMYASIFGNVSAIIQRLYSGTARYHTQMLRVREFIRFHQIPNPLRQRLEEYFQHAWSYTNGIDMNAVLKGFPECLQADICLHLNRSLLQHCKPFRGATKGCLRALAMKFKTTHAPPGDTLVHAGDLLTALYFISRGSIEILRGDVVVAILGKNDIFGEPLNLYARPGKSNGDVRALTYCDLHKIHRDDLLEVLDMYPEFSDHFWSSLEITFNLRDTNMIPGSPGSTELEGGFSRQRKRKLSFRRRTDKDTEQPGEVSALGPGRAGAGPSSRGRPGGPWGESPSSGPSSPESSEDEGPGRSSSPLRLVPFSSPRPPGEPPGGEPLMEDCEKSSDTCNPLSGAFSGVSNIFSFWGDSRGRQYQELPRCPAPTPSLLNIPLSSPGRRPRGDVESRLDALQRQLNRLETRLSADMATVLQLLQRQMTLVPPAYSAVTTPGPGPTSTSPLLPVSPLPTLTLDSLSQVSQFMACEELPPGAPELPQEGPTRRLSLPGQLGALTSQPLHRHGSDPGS
row,Structure (SMILES),"hERG current change (%, negative = inhibition) at 10uM"
1,Cc1cc(Cn2nc(C(=O)NCc3cccc(Br)c3)cc2-c2ccccc2)on1,-20.3%
2,O=C(NCc1cccnc1)C1CC(=O)N(c2ccc(F)cc2)C1 (centres unmarked),-15.1%
3,"NC(=O)C(CC(=O)O)NC(=O)[C@@H]1CCOc2c(I)cc([N+](=O)[O-])cc2C(=O)N[C@@H](CCC(=O)O)C(=O)N[C@@H](CO)C(=O)N1 (some centres unmarked) (ES[hSer(Ph(2-I,4-NO2,6-CO))][ξD]-NH2; lactam N-3)",-5.73%
4,Cl.O=C(c1ccco1)N(CCCN1CCOCC1)c1nc(-c2ccc(Cl)cc2)cs1,-13.4%
5,c1ccc(C[C@H]2CN=C(Nc3ccccc3)N2CCC2CCCC2)cc1,-70.4%
6,CCn1c(SCC(=O)Nc2ccc(C)cc2)nc2nc3c(cc2c1=O)COC(C)(C)C3,-81.8%
7,COC(=O)C1=COC(C)C2CN3CCc4c([nH]c5ccccc45)C3CC12 (centres unmarked),-34.3%
8,CN1CCN(S(=O)(=O)c2ccc3c4c(cccc24)C(=O)N3)CC1,-0.59%
9,CC1CCCN(Cc2ccc(OCc3ccccc3)cc2)C1 (centres unmarked),-43.3%
10,N/C(=N\OC(=O)c1ccccc1)c1ccccn1,12.9%
11,Cc1ccc(S(C)(=O)=O)cc1C(=O)N1CC(C(N)=O)Oc2ccccc21 (centres unmarked),15.6%
12,Cc1ccc(C(=O)NC(=S)Nc2ccc(N3CCOCC3)cc2)cc1C,-7.53%
13,CCC(=O)N1CCc2cc(Br)cc(S(=O)(=O)NCCN3CCCCC3CC)c21 (centres unmarked),-20.4%
14,COc1cccc(/C=C/C(=O)Nc2ccccc2N2CCOCC2)c1,-15.4%
15,COc1ccc(CC(C#N)(CO)c2nc3ccccc3[nH]2)cc1 (centres unmarked),-7.12%
16,CC(C)Oc1cccc(C(=O)C2CCCN(Cc3cccn3-c3ccccn3)C2)c1 (centres unmarked),-78.8%
17,COc1cc(OC)cc(-c2c(-c3ccc(F)cc3)c3cc(-c4ccc5cc[nH]c5c4)ccc3n2C)c1,14.2%
18,O=C(CN(c1ccccc1)S(=O)(=O)c1ccccc1[N+](=O)[O-])Nc1cccnc1,-21.1%
19,CC(C)(C)NCc1cc(Cl)ccc1OCc1cccs1.Cl,-32.5%
20,CC1CCCCN1CCCNC(=O)c1cc(Br)c(Br)[nH]1 (centres unmarked),-64.9%
21,Cc1oc(-c2cc(F)cc(F)c2)nc1CN1CCN(C(=O)c2ccco2)CC1,-40.5%
22,COc1cc(/C=C2/SC(=O)NC2=O)ccc1OC(=O)c1ccco1,-0.00422%
23,Cc1ccc(CNC(=O)c2cc(-c3ccccc3)nn2CC2CC(c3cccnc3)=NO2)cc1 (centres unmarked),-69.7%

row,Structure (SMILES),"hERG current change (%, negative = inhibition) at 10uM"
1,CCN(CC)CCCn1c2c(c(SCC(=O)Nc3cccc(C)c3C)nc1=O)CCC2,-55.3%
2,COc1ccccc1C(=O)C1CCCN(Cc2ccc(Oc3ncccn3)cc2)C1 (centres unmarked),-40.6%
3,Cc1occc1-c1nnc(SCC(=O)N2CCN(c3ccccc3F)CC2)n1C,4.99%
4,Clc1ccc(CSc2ccc(-c3ccccn3)nn2)cc1,-2.04%
5,O=C(NCc1cccs1)c1cc(-c2ccccc2)nn1CC1CC(c2cccnc2)=NO1 (centres unmarked),-51.8%
6,O=C(NC(=S)Nc1ccc(S(=O)(=O)N2CCCC2)cc1)C1CC1,-29.8%
7,O=C(Nc1ccccc1N1CCCC1)c1cc(Cl)ccc1Cl,-2.72%
8,CC(=O)CCS(=O)(=O)c1ccc(C)c(C)c1,1.19%
9,O=C(NCCc1ccccc1)C1CCN(C2CCN(Cc3ccc(CO)o3)CC2)CC1,18.2%
10,CS(=O)(=O)c1cccc(C(=O)N(CCc2ccccc2)Cc2cccs2)c1,-48.6%
11,COc1ccc(/C=N/NC(=O)CN2CCCC2)cc1,-14.8%
12,Cc1nc(NNC(=O)c2ccc([N+](=O)[O-])cc2)cc(-c2ccccc2)n1,-50.8%
13,O=C(NCCc1cccc(Cl)c1)c1cccc([N+](=O)[O-])c1,-15.7%
14,CCN(CC)CCNC(=S)Nc1ccc2nc3n(c(=O)c2c1)CCCCC3,0.152%
15,COc1ccc(NC(=O)N2C3CCCC2CC(NC(=O)c2ccccc2)C3)cc1 (centres unmarked),-15.9%
16,CCc1ccc2ncc(C(=O)c3ccccc3)c(N3CCOCC3)c2c1,-45.7%
17,Cc1sc2ncnc(N3CCC(C(=O)NNC(=O)COc4ccccc4Cl)CC3)c2c1C,-38.6%
18,CC1(CCC(=O)N2CCCC(N3CCN(c4ccc(F)cc4)CC3)C2)CC1 (centres unmarked),-64.7%
19,CCOC(=O)c1sc(=S)n(-c2cccc(OC)c2)c1N,-7.09%
20,c1ccc(CCCN2CCN(c3ccccc3)CC2)cc1,-61.3%
21,O=C(NCCc1c[nH]c2ccccc12)OCCSS(=O)(=O)[O-].[Na+],9.49%
22,COC(=O)c1sccc1NC(=O)Nc1ccccc1C,9.22%
23,Cc1ccc2c(c1)nnn2C1CCN(CC(=O)c2ccc(Cl)cc2)CC1,-45.9%

row,Structure (SMILES),"hERG current change (%, negative = inhibition) at 10uM"
1,COc1cc(OC)c(OC)cc1/C=C(\C#N)C(=O)NCc1cccs1,20.6%
2,CC1CCC(NC(=O)C(Cc2ccccc2)n2cccc2)CC1 (centres unmarked),-14.9%
3,O=C(Nc1cc(Cl)ccc1O)c1cc(-c2ccco2)on1,8.36%
4,CCC(=O)N1CCN(c2ccc(Cl)cc2NC(=O)c2cccc([N+](=O)[O-])c2)CC1,-49.2%
5,COc1cc(C)c(CNc2ccc(OC)c(OC)c2)cc1C,7.7%
6,CN(C)CCCNCC(=O)Nc1ccc(Cl)cc1C(=O)c1ccccc1.O=C(O)C(=O)O,-69%
7,CN(C(=O)c1ccc(OC2CCN(CCc3ccccc3)CC2)cc1)C1CCOC1 (centres unmarked),-25.3%
8,COc1cc(C)ccc1OCCOCCOc1cccc2ccc(C)nc12.O=C(O)C(=O)O,-29.3%
9,COc1ccc2oc(C(=O)NCCC(C)C)c(C)c2c1,-0.78%
10,CCC(=O)N1CCc2cc(S(=O)(=O)NC(C(=O)NCc3ccccc3)C(C)C)ccc21 (centres unmarked),13.2%
11,CCc1nnc(NC(=O)CCN2C(=O)CCC2=O)s1,-8.3%
12,COc1ccc(N=C2SC(C(=O)N3CCN(c4ccc([N+](=O)[O-])cc4)CC3)CC(=O)N2C)cc1 (centres unmarked),-68.2%
13,CCOc1cc(NS(C)(=O)=O)c(OCC)cc1NC(=O)c1cccs1,-15.8%
14,CC(C)CCc1noc(CN2CCC(C(=O)N3CCOCC3)CC2)n1,-6.13%
15,COC(=O)C1C(=O)N2CCCSC2=C(C#N)C1c1cccs1 (centres unmarked),1.49%
16,CC(C)CNC(=O)C1CCN(Cc2ccc(OCc3ccccc3)cc2)CC1.O=C(O)C(=O)O,-77.1%
17,CSCc1nnc2n1-c1ccc(Cl)cc1C(c1ccccc1)=NC2,-17%
18,CCCCCCCCCC[N+](C)(C)CC/C=C1/c2ccccc2Sc2ccc(Cl)cc21.[Br-],-76.6%
19,O=C(c1cc(N2C(=O)C3C4CCC(C4)C3C2=O)ccc1Cl)N1CCCCCC1 (centres unmarked),3.82%
20,C[n+]1ccn(CC(=O)c2ccc(Cl)cc2)c1.[Br-],-3.61%
21,Cc1c(CN2CCC(n3nccc3NC(=O)CCc3ccccc3)CC2)cnn1C,12.6%
22,Cc1ccccc1OC1C(=O)N(CC2CCCO2)C1c1ccc2c(c1)OCO2 (centres unmarked),-55.8%
23,Cc1ccc2nc(C)cc(N/N=C/c3ccccc3O)c2c1,2.38%

row,Structure (SMILES),"hERG current change (%, negative = inhibition) at 10uM"
1,COCCN(Cc1ccccc1)C(=S)Nc1ccc(OC(F)F)cc1,-69.8%
2,COc1cc2c(cc1OC)C(COc1ccc([N+](=O)[O-])cc1)NCC2 (centres unmarked),-76.6%
3,CN1CCN(C2=Cc3ccccc3Sc3cc(F)ccc32)CC1.O=C(O)/C=C\C(=O)O,-62.8%
4,CC1CC(C)CN(CCCNC(=O)C2CCN(c3ncnc4c3sc3cccc(F)c34)CC2)C1 (centres unmarked),-65.8%
5,CCN(CC(=O)Nc1ccccc1OC)C(=O)C1CCCC1,0.547%
6,Cc1cnc(C(=O)Oc2ccc(-c3ccccc3)cc2)cn1,16.8%
7,O=S(=O)(c1ccc(SCc2ccccc2)nc1)N1CCCCC1,4.03%
8,CCOC(=O)N1CCN(C(=O)CSc2nnc(-c3ccccc3OC)o2)CC1,-12.9%
9,O=C(NCCc1csc(-c2ccccc2)n1)c1ccccc1F,-49.5%
10,O=C(Nc1ccccc1)c1c2c(nc3ccccc13)CCCC2,-0.42%
11,CC(C)COc1ccc(CNC(=S)Nc2ccccc2)cc1Cl,8.6%
12,O=[N+]([O-])c1ccccc1S(=O)(=O)Oc1ccc(/C=N/n2cnnc2)cc1,-40.6%
13,Cc1cc(C(=O)COC(=O)c2ccncc2)c(C)n1Cc1ccco1,13.7%
14,C[n+]1c(/C=C/c2ccc(O)cc2)ccc2ccccc21.[I-],-40.3%
15,COc1cccc(C(=O)N2CCN(CCCc3ccccc3)CC2)c1OC.O=C(O)C(=O)O,-46.7%
16,COc1ccc(OC)c(NC(=O)CSc2nnc(-c3ccco3)o2)c1,-15.7%
17,COc1ccc(C)cc1NC(=O)NNC(=O)c1cc2ccccc2cc1O,12.1%
18,CC1=C(C(=O)OCC2CCCCC2)C(c2ccc(O)cc2)NC(=O)N1 (centres unmarked),12.7%
19,CCOc1ccc(S(=O)(=O)Nc2ccc(C(=O)NCCCN3CCCC3=O)cc2)cc1,0.2%
20,Cc1cc(N/N=C2\CC(C)CC(C)(C)C2)nc2ccccc12 (centres unmarked),-7.04%
